# Bioassay records as filed in PubChem.
# The entries come from a sample that favours hits as a whole.
# KDM5B inh: Primary screen for KDM5B Histone Demethylases FDH-coupled qHTS | Lysine-specific demethylase 5B (Homo sapiens), Q9UGL1 | KDM5B demethylase, FDH-coupled NADH fluorescence (FDH is formaldehyde dehydrogenase) | Potency, µM (doses to about 57.7 µM), usual class: inhibitors | 220,000 compounds, 2.6% hits | AID 1347165, 2019; active = well fitted inhibition curve with a large enough effect; also: 0% is about no effect; nearly all actives have a fitted effect of over 70% in size
#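 KDM5BΔAP (200 nM final) in 50 mM HEPES pH 7.5, 0.01% Tween-20 was preincubated 10 min at RT with compound over a concentration range. Substrate mix (H3K4me3 12.5 µM, α-KG 25 µM, Fe²⁺, ascorbate, NAD⁺, FDH) was added, and NADH fluorescence change over 30 min gave dose-response curves.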
# * = called active by the depositor; i = inactive. Potency is read from the fitted curve at half-maximal effect.
SMILES,KDM5B inh
NCc1cccc(-c2cccc(Cl)c2)c1,i
CCCCNC(=O)c1ccc2c(c1)n(Cc1ccc(F)cc1)c(=O)c1ccnn12,22µM*
COc1ccc(C(=O)N2CCC(N3CC4CC(C3)[C@H]3CCCC(=O)N3C4)CC2)cc1 (some centres not stated),i
Cc1cc(CNC(=O)c2ccc3c(c2)OCO3)c2ccccc2n1,i
COc1ccc(CNC(=O)c2csc(NCc3ccccc3)n2)cc1,i
O=C(C1CCC1)N1CCCC(Cc2nc(C3CCOCC3)no2)C1 (configuration not stated),35µM*
COc1ccc(Cl)cc1C(=O)NCc1nnnn1-c1ccccc1,i
O=C(Nc1ccc(Cl)cc1Cl)c1cnn2ncccc12,35µM*
NC(=O)c1ccc(OCc2ccccc2C(F)(F)F)cc1,i
COCCN(CCOC)C(=O)c1cccc2c(=O)c(C)c(-c3ccccc3)oc12,i
Cc1nc(-c2ccccc2OC2CN(C(=O)c3ccoc3)C2)no1,i
Cc1ccccc1S(=O)(=O)N1CCC(CCC(=O)Nc2cccnc2)CC1,i
CCn1c(CO)nnc1C1CC(NC(=O)Cc2c[nH]c3ccccc23)C1 (configuration not stated),i
Cc1cc2cc(-c3c(C)noc3C)nc(-c3cccc([S+](C)(=O)[O-])c3)c2o1,32µM*
CC1(C)SC2c3ccccc3C(=O)N2[C@@H]1C(=O)NCc1ccc(F)cc1 (some centres not stated),i
COc1cccc(CNC(=O)COc2cc(O)c3c(=O)cc(-c4ccccc4)oc3c2)c1,i
CCOCCOC(=O)COc1ccc2c(=O)c(Oc3ccccc3Br)coc2c1,i
O=C(Cc1ccsc1)Nc1cccc(-c2nnc3n2CCCC3)c1,i
COc1ccc(-c2cc(N3CCN(C(=O)c4ccc(OC)cc4OC)CC3)n[nH]2)cc1,i
O=C(NCCc1ccc(F)cc1)c1ccc(=O)[nH]c1,i
CC(C)c1ccc(CNC(C)c2ccc(S(C)(=O)=O)cc2)cc1 (configuration not stated),i
Cc1ccnc(NC(=O)c2nccnc2N)c1,i
O=C(NCCNC(=O)c1cc2ccccc2[nH]1)c1ccccn1,i
CCn1c(SCc2cc3c(cc2Br)OCCO3)nc2cc(S(N)(=O)=O)ccc21,i
CNC(=O)c1ccc(CN(C(=O)c2ccc(C(C)=O)s2)C2CC2)cc1,i
SMILES,KDM5B inh
C/C(=N\NC(=O)C1CC1)c1ccc2ccccc2c1,i
O=C(NCc1cccc(Cl)c1)c1cc2n(n1)CC(c1ccc3c(c1)OCO3)OC2 (configuration not stated),20µM*
Cn1cccc1C(=O)N1C[C@@H](COCC2CC2)[C@H](c2ccccn2)C1,i
COc1ccc(NC(=O)c2cn3ccnc(-c4ccc(F)cc4)c3n2)cc1OC,i
CCOc1ccccc1NC(=O)CSc1nc2ccsc2c(=O)[nH]1,i
Cc1ccc(CNCCC2=CCCCC2)s1,i
O=c1cc(-c2ccncc2)oc2c(-c3ccc(CO)cc3)nccc12,35µM*
N#Cc1c(N)n[nH]c1CCCNC(=O)c1cn(-c2ccccc2)nc1-c1cccnc1,i
CNC(=O)N1CCC2(CC1)CC(N1CCN(c3ccccn3)CC1)CCO2 (configuration not stated),i
COc1ccc(CCc2nc3nccc(-c4ccncc4)n3n2)cc1,i
COc1ccc2[nH]c(C(=O)N3C[C@@H](Oc4cccnc4)C[C@H]3C(=O)N3CCCC3)cc2c1,i
O=C(O)c1cccc(C(=O)N2C[C@@H](C(=O)O)[C@H](c3ccc4c(c3)OCO4)C2)c1,i
COc1ccc(-n2cc(CN3CCC(O)CC3)c(-c3cccc(F)c3)n2)cc1,28µM*
N#CC1(NC(=O)CSc2c(Cl)cccc2Cl)CCCCC1,i
CCn1c(=O)c2ccnn2c2ccc(C(=O)NCCCOC(C)C)cc21,32µM*
CCC(C)NC(=O)CCNC(=O)NCc1ccccc1 (configuration not stated),i
O=C(Cc1ccccc1)N1CCn2c(nnc2[C@@H]2C[C@@H](O)CN2Cc2ccccc2)C1,i
COC(=O)c1ccc(CN(C)C(C)C(=O)Nc2cc(C)ccc2C)cc1 (configuration not stated),i
COc1cccc(C(=O)NC2CCN(c3cc(-c4ccc(Cl)cc4)[nH]n3)CC2)c1,i
CC1(C(=O)N2CCN(c3ccccn3)CC2)CCOCC1,112µM*
Cc1ccc(CSc2nc3c(cc2C#N)C(=O)CC(C)(C)C3)cc1,i
Cc1nc2ccccc2c(C)c1CC(=O)NCC(C)C,i
